Active and inactive are the calls of the source.

For experiment [1], the system named is Plasmodium falciparum Sir2 (PF13_0152, Sir2A). Description: Plasmodium falciparum Sir2A binding compounds – biochemical, small-molecule microarray, 635 nm fluorescence, primary screen (AID 1098).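 Further: score merges spot fluorescence intensity with its signal-to-noise ratio.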 The conditions noted are these: fluorescence 635 nm, higher = more signal.
The nature of experiment [2]: probe aDKK1 binding to arrayed compounds – biochemical, biotinylated probe, 635/667 nm fluorescence, primary screen (AID 1099).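 Further: score merges 667nm spot fluorescence with signal to noise across triplicate slides.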 The conditions noted are these: small-molecule microarray, higher = more signal.
Experiment [3] can be described thus: probe aCHRDL2 binding to arrayed compounds – biochemical, biotinylated probe, 635/667 nm fluorescence, primary screen (AID 1100). The note with it: small-molecule microarray, higher = more signal.
Experiment [4] can be described thus: change in splice reporter luminescence, either direction, cell-based, HEK293, spliceosome inhibition project, primary screen (AID 1101).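 Further: HEK293 cells carrying a splicing-competent luciferase reporter gene; test concentration not given here.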 The note with it: HEK293 splicing luciferase reporter, 24 h, higher = more signal, called active from +8 up or from −8 down. (In general: A reporter such as luciferase makes a cellular process visible.)
Experiment [5] addresses Fibroblast growth factor 10 (Homo sapiens) (UniProt O15520). The experiment in a line: compounds binding fibroblast growth factor 10 – biochemical, small-molecule microarray, 635 nm fluorescence, primary screen (AID 1102). The conditions noted are these: FGF10 binding, fluorescence 635 nm, higher = more signal.
For experiment [6], the system named is glycogen synthase kinase-3 (GSK3A per assay name; protocol says GSK3B). Description: compounds binding glycogen synthase kinase-3 – biochemical, small-molecule microarray, 635 nm fluorescence, GSK3A, primary screen (AID 1103). Further: the record names both GSK3A and GSK3B. The note with it: fluorescence 635 nm, higher = more signal.
In experiment [7] the target is Epidermal growth factor receptor (Homo sapiens) (UniProt P00533). Description: compounds binding epidermal growth factor receptor – biochemical, small-molecule microarray, 635 nm fluorescence, primary screen (AID 1104).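 Further: score merges 667 nm emission intensity with spot signal to noise over triplicate slides.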 The conditions noted are these: EGFR binding, higher = more signal.
Epidermal growth factor receptor (Homo sapiens), sequence (P00533 whole entry, looked up): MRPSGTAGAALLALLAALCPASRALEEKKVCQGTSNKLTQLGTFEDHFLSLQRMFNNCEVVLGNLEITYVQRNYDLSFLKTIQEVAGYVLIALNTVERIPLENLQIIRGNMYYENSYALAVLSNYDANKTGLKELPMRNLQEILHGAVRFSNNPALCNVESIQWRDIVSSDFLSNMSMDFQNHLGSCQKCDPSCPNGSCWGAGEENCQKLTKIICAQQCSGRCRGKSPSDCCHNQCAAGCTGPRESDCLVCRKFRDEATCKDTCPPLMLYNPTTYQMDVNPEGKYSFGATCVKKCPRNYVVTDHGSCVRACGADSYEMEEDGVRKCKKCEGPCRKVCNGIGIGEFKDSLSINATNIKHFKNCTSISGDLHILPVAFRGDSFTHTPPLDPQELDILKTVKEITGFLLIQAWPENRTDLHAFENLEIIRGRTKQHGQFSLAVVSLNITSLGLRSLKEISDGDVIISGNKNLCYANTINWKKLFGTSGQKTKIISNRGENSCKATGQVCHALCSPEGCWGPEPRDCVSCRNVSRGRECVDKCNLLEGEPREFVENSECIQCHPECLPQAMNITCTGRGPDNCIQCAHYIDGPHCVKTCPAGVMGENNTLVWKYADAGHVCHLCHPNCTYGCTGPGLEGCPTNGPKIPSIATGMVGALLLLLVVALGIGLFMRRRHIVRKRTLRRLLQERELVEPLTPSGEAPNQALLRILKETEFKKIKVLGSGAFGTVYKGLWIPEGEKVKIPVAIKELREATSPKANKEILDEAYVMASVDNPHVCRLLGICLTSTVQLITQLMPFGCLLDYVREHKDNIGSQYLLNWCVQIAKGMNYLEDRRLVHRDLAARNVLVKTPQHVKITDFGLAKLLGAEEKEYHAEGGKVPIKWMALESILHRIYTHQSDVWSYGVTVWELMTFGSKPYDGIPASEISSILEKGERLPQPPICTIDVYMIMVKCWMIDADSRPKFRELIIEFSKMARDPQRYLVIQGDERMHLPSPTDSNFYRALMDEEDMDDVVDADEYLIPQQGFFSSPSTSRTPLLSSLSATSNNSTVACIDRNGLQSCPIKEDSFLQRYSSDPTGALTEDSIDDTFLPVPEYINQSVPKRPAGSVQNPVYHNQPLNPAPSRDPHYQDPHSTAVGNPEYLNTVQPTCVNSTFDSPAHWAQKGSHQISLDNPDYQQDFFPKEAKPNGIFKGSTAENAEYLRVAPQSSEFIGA
The target of experiment [8] is Follistatin-related protein 3 (Homo sapiens) (UniProt O95633). Description: compounds binding follistatin-related protein 3 – biochemical, small-molecule microarray, 635 nm fluorescence, primary screen (AID 1105).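 Further: score merges emission near 667 nm and signal to noise per printed spot across three slides.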 The conditions noted are these: FSTL3 binding, higher = more signal.
Follistatin-related protein 3 (Homo sapiens), sequence (O95633 whole entry, looked up): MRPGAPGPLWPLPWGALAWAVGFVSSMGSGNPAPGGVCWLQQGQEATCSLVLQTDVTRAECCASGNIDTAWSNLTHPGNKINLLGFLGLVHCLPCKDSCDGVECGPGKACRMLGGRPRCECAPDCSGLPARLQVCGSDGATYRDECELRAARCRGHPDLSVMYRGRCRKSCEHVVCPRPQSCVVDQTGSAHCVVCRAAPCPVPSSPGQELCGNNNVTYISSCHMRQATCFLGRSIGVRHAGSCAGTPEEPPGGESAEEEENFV
Experiment [9] addresses Dickkopf-related protein 1 (Homo sapiens) (UniProt O94907). Description: small molecules binding DKK1 protein – biochemical, small-molecule microarray, 635 nm fluorescence scan, primary screen (AID 1106).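 Further: score merges emission near 667 nm with signal to noise over three replicate slides.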 The conditions noted are these: higher = more signal.
Experiment [10] has as its system Inhibin beta A chain (activin A). Description: small molecules binding activin A – biochemical, small-molecule microarray, 635 nm fluorescence scan, primary screen (AID 1107).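 Further: mouse activin A protein probed at 4.33 µg/mL on printed slides; score merges bound-protein fluorescence near 667 nm with spot signal-to-noise.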 The note with it: INHBA, higher = more signal.
The test system of experiment [11] is Human papillomavirus type 1a protein E7 (residues 44-93). Description: small molecules binding HPV E7 44-93 – biochemical, small-molecule microarray, residues 44-93, 635 nm fluorescence, primary screen (AID 1108).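 Further: E7 fragment applied at 1 µg/mL in TBST for 1 h at 4 C; score combines spot fluorescence with its signal to noise ratio.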 The conditions noted are these: fluorescence 635 nm, higher = more signal.
The nature of experiment [12]: hepatitis C replication reporter changes, two-sided – Huh7 cells, luciferase reporter, HCV replication inhibitor project, primary screen (AID 1109).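 Further: huh7 hepatoma cells harbouring a luciferase neomycin HCV replicon reporter; luciferase luminescence as measure of HCV replicon replication; test concentration not given here.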 The conditions noted are these: Huh7 HCV replicon luciferase reporter, 48 h; higher = more signal.
Experiment [13] addresses Left-right determination factor 2 (Homo sapiens) (UniProt O00292). The experiment in a line: small molecules binding LEFTY2 protein – biochemical, small-molecule microarray, 635 nm fluorescence scan, primary screen (AID 1110). The note with it: higher = more signal.
In experiment [14] the target is Calmodulin-1 (Homo sapiens) (UniProt P0DP23). Description: small molecules binding calmodulin-1 with EGTA – biochemical, small-molecule microarray, Cy5-labelled CALM1, profiling panel (AID 1111).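 Further: labelled calmodulin applied in Tris saline Tween buffer holding calcium plus EGTA and DTT.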 The note with it: Cy5-CALM1 binding fluorescence, higher = more signal.
Experiment [15] shares this target. The experiment in a line: small molecules binding Ca-loaded calmodulin-1 – biochemical, small-molecule microarray, Cy5-labelled CALM1, plus calcium, artefact control for SMM control-protein annotation, profiling panel (AID 1112).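 Further: score merges spot fluorescence with signal to noise from triplicate slides.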 The note with it: Cy5-CALM1 binding fluorescence, higher = more signal.
Experiment [16] is described as follows: probe aWnt5a binding to arrayed compounds – biochemical, biotinylated probe, 635/667 nm fluorescence, primary screen (AID 1113).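 Further: score merges 667 nm fluorescence intensity with signal-to-noise per printed feature.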 The conditions noted are these: small-molecule microarray, higher = more signal.
Experiment [17] can be described thus: probe aShh binding to arrayed compounds – biochemical, biotinylated probe, 635/667 nm fluorescence, primary screen (AID 1114).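 Further: probe is biotin-labelled aShh protein from a stem cell growth factor screen; measures binding of labelled protein to compounds printed on the slide; score merges feature fluorescence at 667 nm with signal-to-noise.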 The conditions noted are these: small-molecule microarray, higher = more signal.
Experiment [18] can be described thus: probe aNog binding to arrayed compounds – biochemical, biotinylated probe, 635/667 nm fluorescence, primary screen (AID 1115).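 Further: probe is biotinylated aNog protein used at 0.15 µg/mL for 1 h at 4 C; z-score combines 667 nm fluorescence of each spot with its signal to noise.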 The note with it: small-molecule microarray, higher = more signal.
Experiment [19] has as its target Torsin-1A-interacting protein 1 (Homo sapiens) (UniProt Q5JTV8). Description: compound microarray binding of lysate hLAP1 – cell lysate, small-molecule microarray, COS7 lysate, 635/667 nm fluorescence, primary screen (AID 1116). The conditions noted are these: 635 nm fluorescence, higher = more signal.
In experiment [20] the target is Alpha-bungarotoxin (Bungarus multicinctus) (UniProt P60615). Description: compounds binding labelled alpha-BTX control protein – biochemical, small-molecule microarray, Alexa647 label, 635/667 nm fluorescence, artefact control for SMM control protein annotation, profiling panel (AID 1117). The conditions noted are these: alpha-BTX-A647 binding fluorescence, higher = more signal.
Alpha-bungarotoxin (Bungarus multicinctus), sequence (P60615 whole entry, looked up): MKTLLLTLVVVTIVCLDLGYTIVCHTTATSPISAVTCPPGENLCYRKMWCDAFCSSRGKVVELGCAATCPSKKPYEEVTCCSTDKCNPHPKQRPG

Torsin-1A-interacting protein 1 (Homo sapiens), sequence (Q5JTV8 whole entry, looked up): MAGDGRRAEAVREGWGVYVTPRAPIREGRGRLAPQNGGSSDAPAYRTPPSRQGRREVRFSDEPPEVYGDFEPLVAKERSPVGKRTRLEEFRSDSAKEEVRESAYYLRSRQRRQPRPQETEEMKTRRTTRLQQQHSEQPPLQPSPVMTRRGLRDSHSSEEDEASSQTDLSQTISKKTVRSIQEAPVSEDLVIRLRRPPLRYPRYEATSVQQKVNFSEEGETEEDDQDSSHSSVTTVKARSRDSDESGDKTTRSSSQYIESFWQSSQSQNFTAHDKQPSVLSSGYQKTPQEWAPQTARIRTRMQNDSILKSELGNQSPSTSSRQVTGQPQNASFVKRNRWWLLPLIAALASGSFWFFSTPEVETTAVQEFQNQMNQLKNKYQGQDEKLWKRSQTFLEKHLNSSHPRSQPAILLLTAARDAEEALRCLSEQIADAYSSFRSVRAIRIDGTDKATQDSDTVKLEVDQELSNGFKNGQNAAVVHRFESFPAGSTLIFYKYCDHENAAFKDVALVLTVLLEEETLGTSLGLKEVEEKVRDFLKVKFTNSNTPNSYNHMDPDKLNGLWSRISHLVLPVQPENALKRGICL
Dickkopf-related protein 1 (Homo sapiens), sequence (O94907 whole entry, looked up): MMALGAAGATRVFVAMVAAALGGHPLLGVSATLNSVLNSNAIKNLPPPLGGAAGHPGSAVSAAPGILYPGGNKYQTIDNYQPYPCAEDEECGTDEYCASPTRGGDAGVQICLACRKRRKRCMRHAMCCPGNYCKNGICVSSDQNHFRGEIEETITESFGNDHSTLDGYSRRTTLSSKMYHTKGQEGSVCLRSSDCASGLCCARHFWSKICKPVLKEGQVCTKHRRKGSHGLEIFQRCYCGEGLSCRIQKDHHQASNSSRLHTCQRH
Fibroblast growth factor 10 (Homo sapiens), sequence (O15520 whole entry, looked up): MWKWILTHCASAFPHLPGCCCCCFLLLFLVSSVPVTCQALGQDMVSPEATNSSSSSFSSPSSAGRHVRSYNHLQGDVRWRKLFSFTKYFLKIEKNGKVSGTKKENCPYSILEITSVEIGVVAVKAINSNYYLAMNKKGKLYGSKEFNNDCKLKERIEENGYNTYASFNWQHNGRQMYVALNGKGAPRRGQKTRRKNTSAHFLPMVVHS
Left-right determination factor 2 (Homo sapiens), sequence (O00292 whole entry, looked up): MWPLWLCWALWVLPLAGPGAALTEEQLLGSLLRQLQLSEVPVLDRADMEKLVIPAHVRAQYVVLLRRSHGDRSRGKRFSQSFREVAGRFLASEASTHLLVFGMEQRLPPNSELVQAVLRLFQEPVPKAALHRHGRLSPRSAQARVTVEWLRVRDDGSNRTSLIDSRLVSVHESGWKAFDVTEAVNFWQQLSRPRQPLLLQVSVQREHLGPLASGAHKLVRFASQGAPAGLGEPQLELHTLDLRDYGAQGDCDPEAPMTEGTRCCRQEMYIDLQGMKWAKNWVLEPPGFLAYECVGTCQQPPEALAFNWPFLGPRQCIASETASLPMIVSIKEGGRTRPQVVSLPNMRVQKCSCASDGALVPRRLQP

With `COCCCNC(=O)[C@@]1(Sc2ccc(C)cc2)CC(=O)N(C2CCCCC2)[C@@H]1c1ccc(CO)cc1`, the composite z-score is 0.0677 in [1]; 0.196 in experiment [2]; 0.899 in [3]; 0.229 in experiment [5]; -0.823 in [6]; -0.687 in experiment [7]. Further, the composite z-score in [8] was -1.1; in experiment [9], -1.65; in experiment [10], 0.446; in experiment [11], 0.104; in experiment [13], -0.942; in experiment [14], -0.206. Besides, the composite z-score is 0.0573 in [15]; -0.0799 in [16]; -0.0643 in experiment [17]; 0.684 in experiment [18]; 0.447 in experiment [19]; -0.255 in experiment [20]. The z-score in experiment [4] was -0.397 (inactive); in experiment [12], -1.19.
For the molecule `COC(=O)[C@@]1(Cc2ccccc2)[C@H]2c3cc(C(=O)N(C)C)n(CCN4CNCC4=O)c3C[C@H]2CN1C(=O)c1ccccc1`, the composite z-score in [1] was 1.59; in [2] it was 1.38; in [3] it was 1.31; in experiment [5], -0.243; in [6] it was -0.604; in experiment [7], -1.71. The composite z-score in experiment [8] is -0.618; in [9], -1.59; in experiment [10], 0.433; in [11], -0.5; in [13], -1.47; in experiment [14] it was 2.98. Besides, the composite z-score in experiment [15] is -2.29; in experiment [16], 0.401; in experiment [17], 0.0183; in experiment [18], 1.99; in experiment [19], 4.42; in [20] it was 3.12. Moreover, the z-score in [4] is 1.25 (inactive); in experiment [12], 0.188.
On to `O=C(N1CCCCC1)[C@@]1(CCS(=O)(=O)c2ccccc2)COC(c2ccc(OCCCO)cc2)=N1`, for which the composite z-score was 1.38 in [1]; 1.12 in experiment [2]; 1.21 in experiment [3]; 0.96 in [5]; 1.02 in experiment [6]; -0.075 in [7]. In addition, the composite z-score in experiment [8] is 0.348; in experiment [9], 0.495; in experiment [10], 1.21; in [11] it was 0.517; in [13] it was -0.0902; in experiment [14] it was 0.695. The composite z-score was -0.438 in experiment [15]; 0.0374 in experiment [16]; -0.0064 in experiment [17]; -0.489 in [18]; 1.51 in [19]; 0.632 in experiment [20]. The results for the z-score in experiment [4] and in [12] were 1.74 (inactive) and -0.98, respectively.
As for `C=CCC(OC(C)=O)[C@@H]1[C@@H](N(Cc2cccc3ccccc23)C(=O)Cc2ccc(OC)cc2)c2cc(OCCCO)ccc2N1C(=O)c1ccc2ccccc2n1` (stereo not given in full), the composite z-score in experiment [1] is -0.316; in [2] it was -0.0805; in experiment [3], 0.144; in experiment [5], 0.103; in [6], -0.135; in experiment [7], 0.124. Also, the composite z-score in experiment [8] is 0.484; in experiment [9], -0.0462; in experiment [10], 1.33; in experiment [11] it was 0.26; in experiment [13], 0.172; in [14], 0.0729. For the same molecule, the composite z-score in [15] was 0.259; in experiment [16] it was 0.0132; in experiment [17], -0.17; in experiment [18], -0.456; in experiment [19], 0.307; in experiment [20], 0.472. The z-score in experiment [4] is -0.326 (inactive); in experiment [12], -0.043.
As for `COC(=O)[C@@]1(Cc2ccc(F)cc2)[C@H]2c3cc(C(=O)N(C)C)n(CCc4ccc(O)c(OC)c4)c3C[C@H]2CN1C(=O)c1ccccc1`, the composite z-score in experiment [1] came to 0.0736; in experiment [2], 2.29; in experiment [3], 0.884; in [5], 1.05; in experiment [6], 0.776; in experiment [7], 1.45. Also, the composite z-score in experiment [8] was 0.62; in [9], 0.399; in [10] it was 0.366; in [11], 0.768; in [13], 0.543; in [14], 0.187. Further, the composite z-score in [15] is -0.323; in [16], 1.2; in experiment [17], 2.74; in [18], 2.48; in [19], 0.279; in experiment [20], 0.434. For the same molecule, the results for the z-score in [4] and in experiment [12] were 0.655 (inactive) and 1.09, respectively.
`Cc1cc(C)cc(N2C(=O)CSC2c2cccc([N+](=O)[O-])c2)c1` (stereo not given): the composite z-score in [1] came to 1.13; in [2], 0.94; in experiment [3], 0.398; in experiment [5], 1.15; in experiment [6], 1.29; in [7] it was 0.279. The composite z-score in experiment [8] was 1.35; in experiment [9], 0.905; in experiment [10], -0.639; in experiment [11] it was 0.0826; in experiment [13], 0.571; in experiment [14] it was 1.6. Besides, the composite z-score was 0.463 in [15]; 0.0873 in [16]; 0.0815 in experiment [17]; 0.0373 in experiment [18]; 0.516 in [19]; 1.7 in [20]. Further, the values for the z-score in experiment [4] and in experiment [12] were 1.07 (inactive) and -1.26, respectively.
In the case of `COC(=O)[C@H](Cc1ccccc1)N1CC(/C=C/C2CC2)=C[C@H]1[C@H](O)Cc1ccccc1`, the composite z-score in [1] is 0.728; in experiment [2] it was -0.0559; in experiment [3], -0.165; in experiment [5], 0.697; in [6] it was 0.368; in [7], 0.237. Also, the composite z-score in [8] came out at 0.702; in experiment [9], 0.734; in experiment [10], 0.597; in experiment [11] it was 0.484; in experiment [13] it was 0.396; in experiment [14] it was 0.405. Also, the composite z-score is -0.647 in [15]; -0.0944 in experiment [16]; -0.0693 in [17]; 0.287 in [18]; 0.425 in [19]; 1.2 in experiment [20]. Besides, the z-score in [4] is 20.9 (active); in [12] it was -4.03.
Regarding `COC(=O)CCCCCCC(=O)Nc1ccc(NC(=O)CCCC[P+](c2ccccc2)(c2ccccc2)c2ccccc2)cc1`, the composite z-score is 0.5 in experiment [1]; -0.238 in experiment [2]; -0.842 in [3]; 1.38 in experiment [5]; 0.686 in experiment [6]; 0.758 in experiment [7]. Moreover, the composite z-score in [8] was 0.955; in experiment [9], 1.16; in experiment [10], 0.59; in experiment [11], -0.0924; in experiment [13] it was 0.749; in [14], -0.0302. In addition, the composite z-score in experiment [15] is -0.516; in experiment [16], -0.0751; in experiment [17] it was -0.147; in experiment [18] it was -0.209; in experiment [19], 0.533; in experiment [20] it was -0.573. Further, the z-score in experiment [4] was -0.186 (inactive); in [12], 0.319.

These data come from PubChem BioAssay.
